Assay results: PubChem BioAssay AID758 (NMMLSC, 2007)
Out of some 190,000 compounds screened, about 110 (0.058%) were called active. Another 2% or so got no clear call; they are omitted.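 Rule for the calls: active = fluorescent GTP binding to Rab7 beads changed by at least 20 points from the 100% baseline, either direction, mostly lower; inconclusive = compound itself probably fluorescent, or too few beads counted; inactive = the rest.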 The entries come from a sample that favours actives as a whole.

What follows are molecules tested on Rab7 GTPase wild type (dog), Bodipy-FL-GTP binding (assay: modulators of GTP binding to Rab7, primary screen, biochemical, wildtype, multiplex bead flow cytometry (AID 758;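 note: median green fluorescence of bound Bodipy-FL-GTP per Rab7 bead population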)). Settings: GST-Rab7 beads, fluorescent GTP binding, at 10 µM, actives lie on both sides.

SMILES | GTP binding activity (percent of control)
CN(C)CCCN=Cc1c(O)n(Cc2ccco2)c(=O)[nH]c1=O | 104% (inactive)
COP(=O)(OC)C(NC(=O)c1ccc(C)cc1)C(Cl)(Cl)Cl (stereo not given) | 99% (inactive)
CCOc1ccc(C2SCC(=O)Nc3c2c(C)nn3C2CCOC(C)(C)C2)cc1 (stereo not given) | 79% (active)
O=C(Cc1ccccc1)N1CCN(C2CCCCCC2)CC1 | 98% (inactive)
CCCC(C)n1[nH]c(=O)c2c1NC(=O)CSC2c1ccc(OC)c(OC)c1 (stereo not given) | 100% (inactive)
